Active and inactive are the calls of the source. Entries that show only a call come without a potency. The call rests on the fitted dose curve; in most records, active means well fitted cell-killing curve with a large enough effect; inconclusive means small, poorly fitted or top-dose-only effect; inactive means flat fitted curve, though single readings scatter.
Assay: Cell Viability - LYMP1-003 - Assay at 24 hr (AID 963)
Details: LYMP1-003 lymphoblastoid cell viability; series mostly up to 92.2 µM
Text: NIH Chemical Genomics Center [NCGC]
NIH Molecular Libraries Screening Centers Network [MLSCN]
National Institutes of Environmental Health Sciences [NIEHS]
National Toxicology Program [NTP]
We have developed a 1536-well cell-based assay for quantitative high throughput screening (qHTS) against a number of cell lines to determine in vitro cytotoxicity of small molecules. This particular assay uses a human lymphoblastoid cell line (LYMP1-003) purchased from Coriell Institute for Medical Research.
NCGC Assay Protocol Summary:
The CellTiter-Glo luminescent cell viability assay (Promega) is a homogeneous method to measure the number of viable cells in culture. The end point readout of this assay is based on quantitation of intracellular ATP, an indicator of metabolic activity, using the luciferase reaction. Luciferase catalyzes the oxidation of beetle Luciferin to oxyluciferin and light in the presence of ATP. The luminescent signal is proportional to amount of ATP present.
Using the CellTiter-Glo luminescent cell viability assay, the amount of cellular ATP was measured in the lymphoblastoid cell line with complete culture medium following compound treatment for 24 hours. The assay was performed in opaque white Kalypsys 1536-well plates. In the screen, tetraoctylammonium bromide was used as positive control. Library compounds were measured for their ability to cause acute toxicity in the cell line, as reflected by a decrease in intracellular ATP levels, in a concentration-dependent manner. […] AC50 values were determined from concentration-response data modeled with the standard Hill equation.
qHTS protocol for CellTiter Glo lymphoblastoid cellular assay
[Step] [Parameter] [Value] [Description]
1. Reagent; 5 uL; 2500 lymphoblastoid cells/well
2. Time; 5 hr; 37 C incubation
4. Controls; 23 nL; Tetraoctylammonium bromide 6.4pM to 92 uM
5. Time; 24 hr; 37 C incubation
6. Reagent; 5 uL; CellTiter Glo reagent
7. Time; 30 min; Room Temperature
8. Detection; Luminescence; Viewlux plate reader
Keywords: cell viability, cytotoxicity, lymphoblastoid cell line, luminescence, NTPHTS, NTPHTS_NCGC, NIEHS, DSSTox, MLSMR, MLSCN, NIH Roadmap, qHTS, NCGC
With `CC(C)CO` the Potency was “inactive”.
With `Cc1ccc(Br)cc1` the Potency was “inactive”.
For `CC(C)C(C)C`, the Potency was “inactive”.
For `Cc1cccc(C(=O)O)c1[N+](=O)[O-]`, the Potency was “inactive”.
With `Nc1ccc(F)cc1F` the Potency was “inactive”.
For `C=Cc1ccccc1C=C`, the Potency was “inactive”.
For `O=C1C=CCCC1`, the Potency was “inactive”.
For `CC(C)N=C=NC(C)C`, the Potency was “inactive”.
In the case of `Cc1ccc2ccccc2c1[N+](=O)[O-]`, the Potency is reported as “inactive”.
In the case of `CNC(=O)N(c1ccccc1)c1ccccc1`, the Potency is reported as “inactive”.
For `C=C(C)C(N)=O`, the Potency was “inactive”.
With `CCC1CO1` (stereo not given) the Potency was “inactive”.
For `CCc1ccccc1O`, the Potency was “inactive”.
In the case of `CCCCN(CCO)CCCC`, the Potency is reported as “inactive”.
In the case of `CC(C)Cc1nccs1`, the Potency is reported as “inactive”.
In the case of `O=C1CCC(=O)O1`, the Potency is reported as “inactive”.
With `Cc1c(C(=O)O)cccc1[N+](=O)[O-]` the Potency was “inactive”.
With `CN(C)CCCCl` the Potency was “inactive”.
In the case of `CCCCCCO`, the Potency is reported as “inactive”.
With `CCOCCO` the Potency was “inactive”.
In the case of `Cc1cccc2ccccc12`, the Potency is reported as “inactive”.
For `Cc1ccccc1C#N`, the Potency was “inactive”.
For `Cc1ccc(C)c([N+](=O)[O-])c1`, the Potency was “inactive”.
With `[O-]/[N+](=N\O)c1ccccc1` the Potency was “inactive”.
With `CC=C(Cl)Cl` the Potency was “inactive”.
In the case of `NCCCCCCN`, the Potency is reported as “inactive”.
For `O=C(O)c1c(Cl)cccc1Cl`, the Potency was “inactive”.
In the case of `COc1ccc(N)c(C)c1`, the Potency is reported as “inactive”.
With `O=[N+]([O-])c1cc(C(F)(F)F)ccc1Cl` the Potency was “inactive”.
For `O=C(O)c1ccc(Cl)c(Cl)c1`, the Potency was “inactive”.
For `O=C(O)c1ccc(CO)o1`, the Potency was “inactive”.
In the case of `CNc1ccccc1`, the Potency is reported as “inactive”.
For `COC(=O)CC#N`, the Potency was “inactive”.
For `CCCCC(=O)N(C)C`, the Potency was “inactive”.
In the case of `CC1=C(/C=C/C(C)=C/C=C/C(C)=C\C=O)C(C)(C)CCC1`, the Potency is reported as 63.1 µM (active).
For `Cc1cc(C)cc([N+](=O)[O-])c1`, the Potency was “inactive”.
In the case of `Nc1nc(CC(=O)O)cs1`, the Potency is reported as “inactive”.
For `CCCCCCCCC/C=C/CC1CC(=O)OC1=O` (stereo not given), the Potency was “inactive”.
For `C[C@@H]1O[C@@H](O[C@@H]2[C@@H](O)[C@H](OCCc3ccc(O)c(O)c3)O[C@H](CO[C@@H]3O[C@H](CO)[C@@H](O)[C@H](O)[C@H]3O)[C@H]2OC(=O)/C=C/c2ccc(O)c(O)c2)[C@H](O)[C@H](O)[C@H]1O`, the Potency was “inactive”.
For `c1ccc2c(c1)Oc1ccccc1S2`, the Potency was “inactive”.
Potency means the concentration at half of the fitted maximal effect.
